The text below walks through data of PubChem BioAssay.

Assay [1] deals with Cell division control protein 42 homolog (Homo sapiens) (UniProt P60953). Nature of the assay: activated mutant Cdc42 GTP-binding inhibitors, dose response, biochemical, multiplex bead flow cytometry, Bodipy-FL-GTP (AID 1333;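 active means fitted half-maximal concentration within the tested dose range, moderate curve steepness, a statistically real signal drop, and little compound fluorescence or tag-binding interference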). (In general: In flow cytometry, cells or beads pass a laser one at a time.)
Assay [2] has the same target. Put plainly: wildtype Cdc42 GTP-binding inhibitors, dose response, biochemical, multiplex bead flow cytometry, Bodipy-FL-GTP (AID 1334;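 active means fitted half-maximal concentration within the tested range, moderate curve steepness, significant signal drop, and little compound fluorescence or bead-linkage interference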). The following applies: bead-based flow cytometry, Bodipy-FL-GTP binding to GST-Cdc42; at 100 µM (top of the series) unless noted.
For assay [3], the target named is GTPase HRas (Homo sapiens) (UniProt P01112). Put plainly: inhibitors of GTP binding to wildtype Ras, dose response, biochemical, multiplex bead flow cytometry (AID 1335;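 active means fitted half-maximal concentration within 10 nM to 100 µM, steepness 0.5 to 2, significant signal drop, low assay interference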). The following applies: bead-based flow cytometry, Bodipy-GTP binding to GST-Ras; at 100 µM (top of the series) unless noted.
For assay [4], the system named is Ras-related protein Rab-7a (dog), GTP binding. Put plainly: Rab7 GTP binding inhibitors, potency, dose response, biochemical, wildtype, multiplex bead flow cytometry (AID 1336; call rule not given here).
Assay [5] addresses Ras-related C3 botulinum toxin substrate 1 (Homo sapiens) (UniProt P63000). Put plainly: wildtype Rac1 GTP binding inhibitors, dose response, biochemical, multiplex bead flow cytometry (AID 1340). To be noted: GST-Rac1 beads, Bodipy-FL-GTP binding; at 100 µM (top of the series) unless noted.
Assay [6] concerns the target GTPase HRas (Homo sapiens) (UniProt P01112). Put plainly: activated Ras mutant GTP binding inhibitors, dose response, biochemical, multiplex bead flow cytometry (AID 1341;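 active means dose-response curve with midpoint inside the tested range, moderate steepness, significant amplitude and little compound fluorescence or bead-attachment interference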;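 further: GST-tagged constitutively activated Ras mutant immobilized on beads and multiplexed with other GTPases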).

For part of these data: Measured potencies and affinities stand elsewhere. Activity calls are given as the source filed them.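 How the source made its calls, unless noted: active means dose curve with midpoint inside tested range, moderate steepness, plateau gap beyond fit error, low compound glow and bead-link interference; inactive means the rest.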

Chain of Cell division control protein 42 homolog (Homo sapiens) (P60953 whole entry, looked up): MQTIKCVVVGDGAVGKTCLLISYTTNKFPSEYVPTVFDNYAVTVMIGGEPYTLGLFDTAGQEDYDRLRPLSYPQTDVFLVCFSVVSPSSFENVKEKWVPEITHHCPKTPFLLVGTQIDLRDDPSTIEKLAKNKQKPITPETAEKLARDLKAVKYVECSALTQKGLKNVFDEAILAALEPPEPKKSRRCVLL
Chain of GTPase HRas (Homo sapiens) (P01112 whole entry, looked up): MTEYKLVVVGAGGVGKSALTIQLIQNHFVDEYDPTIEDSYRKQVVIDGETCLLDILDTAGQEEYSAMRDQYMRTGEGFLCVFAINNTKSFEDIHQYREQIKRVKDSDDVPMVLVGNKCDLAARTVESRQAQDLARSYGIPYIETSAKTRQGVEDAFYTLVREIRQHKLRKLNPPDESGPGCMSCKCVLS

For `COC(=O)c1c(N2C(=O)[C@H]3[C@@H](C2=O)[C@]2(C(=O)Nc4c(C)cc(C)cc42)N2CCC[C@@H]32)sc(C)c1C`, the call in assay [1], in assay [4] and in assay [6] was inactive. For the same molecule, the fluorescence, percent of control (lower = inhibition) in assay [2] was 45.1%. This molecule had a GTP binding, percent of control in assay [3] of 97.2%. The same molecule showed a GTP binding signal, raw median fluorescence (lower = inhibition) (MCF (arbitrary fluorescence units)) in assay [5] of 238.

Regarding `CSc1nc2nccc(-c3ccc(-c4ccccc4)cc3)n2n1`, the outcome in assay [1], in assay [4] and in assay [6] was inactive. Also, the fluorescence, percent of control (lower = inhibition) in assay [2] was 79.7%. This molecule also yielded a GTP binding, percent of control in assay [3] of 132%. In assay [5], the GTP binding signal, raw median fluorescence (lower = inhibition) (MCF (arbitrary fluorescence units)) turned out to be 138.

For the molecule `Cn1nnnc1SCc1ccc(C(=O)Nc2nccs2)cc1`, the outcome in assay [1], in assay [4] and in assay [6] was inactive. Also, the fluorescence, percent of control (lower = inhibition) in assay [2] turned out to be 36.8%. In assay [3], this molecule had a GTP binding, percent of control of 47.9%. The molecule further gave a GTP binding signal, raw median fluorescence (lower = inhibition) (MCF (arbitrary fluorescence units)) in assay [5] of 126.

As for `O=C1c2oc3ccc(Br)cc3c(=O)c2C(c2cccc(F)c2)N1CCO` (centres undefined), the molecule was called inactive in assay [1], in assay [4] and in assay [6]. In assay [2], the fluorescence, percent of control (lower = inhibition) stood at 36.4%. Also, the GTP binding, percent of control in assay [3] turned out to be 81.2%. The molecule further displayed a GTP binding signal, raw median fluorescence (lower = inhibition) (MCF (arbitrary fluorescence units)) in assay [5] of 276.

With `COc1cc(/C=N/NC(=O)Nc2cccc3nsnc23)cc(OC)c1OC`, the molecule was classed as inactive in assay [1], in assay [4] and in assay [6]. Also, the fluorescence, percent of control (lower = inhibition) in assay [2] worked out at 60.6%. The GTP binding, percent of control in assay [3] turned out to be 105%. The molecule further came in with a GTP binding signal, raw median fluorescence (lower = inhibition) (MCF (arbitrary fluorescence units)) in assay [5] of 126.

Turning to `CCOC(=O)c1cc(C(=O)OCC)c(=O)[nH]c1N1CCCC1`, the result in assay [1], in assay [4] and in assay [6] was inactive. Further, in assay [2], the fluorescence, percent of control (lower = inhibition) came out at 31.6%. For the same molecule, the GTP binding, percent of control in assay [3] was 72.4%. For the same molecule, the GTP binding signal, raw median fluorescence (lower = inhibition) (MCF (arbitrary fluorescence units)) in assay [5] turned out to be 262.

On to `CCOC(=O)c1cccnc1SCCc1ccccc1`, for which the molecule was called inactive in assay [1], in assay [4] and in assay [6]. The fluorescence, percent of control (lower = inhibition) in assay [2] amounted to 125%. Further, the GTP binding, percent of control in assay [3] was found to be 155%. Further, in assay [5], the GTP binding signal, raw median fluorescence (lower = inhibition) (MCF (arbitrary fluorescence units)) turned out to be 95.5.

As for `COc1ccc(OC)c(Nc2nc(-c3sc(N)nc3C)cs2)c1`, the result in assay [1], in assay [4] and in assay [6] was inactive. Moreover, in assay [2], the fluorescence, percent of control (lower = inhibition) amounted to 32.7%. Moreover, the GTP binding, percent of control in assay [3] turned out to be 72.6%. For the same molecule, the GTP binding signal, raw median fluorescence (lower = inhibition) (MCF (arbitrary fluorescence units)) in assay [5] worked out at 179.

For the molecule `COCCN1C(=O)/C(=C/c2ccc(N3CCCC3)cc2)SC1=S`, the call in assay [1], in assay [4] and in assay [6] was inactive. Moreover, in assay [2], the fluorescence, percent of control (lower = inhibition) amounted to 64.2%. In addition, the GTP binding, percent of control in assay [3] is 106%. In assay [5], this molecule yielded a GTP binding signal, raw median fluorescence (lower = inhibition) (MCF (arbitrary fluorescence units)) of 311.

Turning to `COc1ccccc1CNC(=O)c1c(N)n(CCCN2CCOCC2)c2nc3ccccc3nc12`, the outcome in assay [1], in assay [4] and in assay [6] was inactive. The fluorescence, percent of control (lower = inhibition) in assay [2] amounted to 44.4%. In assay [3], this molecule registered a GTP binding, percent of control of 89.9%. In assay [5], this molecule came in with a GTP binding signal, raw median fluorescence (lower = inhibition) (MCF (arbitrary fluorescence units)) of 214.

For `O=C(COc1ccccc1/C=C\c1[nH]c(=O)[nH]c(=O)c1[N+](=O)[O-])Nc1ccccc1`, the outcome in assay [1], in assay [4] and in assay [6] was inactive. Also, in assay [2], the fluorescence, percent of control (lower = inhibition) stood at 29.1%. In assay [3], the GTP binding, percent of control worked out at 77.1%. Besides, the GTP binding signal, raw median fluorescence (lower = inhibition) (MCF (arbitrary fluorescence units)) in assay [5] came out at 191.

For the molecule `O=C(O)C1(NCc2ccc(F)cc2)CCCCC1`, the call in assay [1], in assay [4] and in assay [6] was inactive. In addition, the fluorescence, percent of control (lower = inhibition) in assay [2] came to 62.4%. Moreover, the GTP binding, percent of control in assay [3] was found to be 89.4%. This molecule also showed a GTP binding signal, raw median fluorescence (lower = inhibition) (MCF (arbitrary fluorescence units)) in assay [5] of 33.6.

On to `O=C(O)c1ccc(/C=N/NC(=O)c2cc(-c3ccc4c5c(cccc35)CC4)n[nH]2)cc1`, for which the outcome in assay [1], in assay [4] and in assay [6] was inactive. In addition, the fluorescence, percent of control (lower = inhibition) in assay [2] came out at 28.2%. This molecule gave a GTP binding, percent of control in assay [3] of 71.2%. This molecule also yielded a GTP binding signal, raw median fluorescence (lower = inhibition) (MCF (arbitrary fluorescence units)) in assay [5] of 151.

Regarding `CCCCCOC(=O)c1ccccc1C(=O)O`, the molecule was called inactive in assay [1], in assay [4] and in assay [6]. The fluorescence, percent of control (lower = inhibition) in assay [2] was 134%. In assay [3], this molecule registered a GTP binding, percent of control of 220%. The GTP binding signal, raw median fluorescence (lower = inhibition) (MCF (arbitrary fluorescence units)) in assay [5] is 275.
